Source: PubChem
Most compounds without a hit are left out; they make up all but 3.6% or so of the library.
mHTT-CaM PPI inh: disrupts binding of mutant huntingtin to calmodulin; P42858; AlphaScreen His-mHTT/GST-CaM binding, luminescence; inhibition, % at 15 µM; hit rate 3.6% among 190,000; AID 1671202;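 note: 0% = both proteins with DMSO and 100% = one protein alone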
Pf apPOL block: Pf-apPOL DNA polymerase inhibition; Recombinant Pf-apPOL, molecular beacon fluorescence, 1.5 h; inhibition, % at 10 µM; hit rate 0.25% among 210,000
An asterisk follows results filed as active; ! = not confirmed by another sample. Cut-off read from the data, not from the text of the source: active = inhibition above about 50%; inactive = the rest.

Screening Cc1nc(Nc2ccc(F)cn2)sc1C(=O)N1CCc2ccccc2C1 returned mHTT-CaM PPI inh 64.6* and Pf apPOL block -3.0.
`OCC(O)C(O)C(O)C1Nc2ccccc2S1` (centres undefined) gave Pf apPOL block -14.1.
Screening CCC1=NN(C(=O)c2ccncc2)C(O)(c2ccc(Br)cc2)C1 (centres undefined) returned mHTT-CaM PPI inh 42.0 and Pf apPOL block -1.9.
For N=C1S/C(=C\c2cc3c(cc2Cl)OCO3)C(=O)N1c1nccs1 the results were mHTT-CaM PPI inh 11.0 and Pf apPOL block 11.2.
Screening O=c1c2cnn(-c3cccc(Cl)c3)c2ncn1Cc1cccc([N+](=O)[O-])c1 returned mHTT-CaM PPI inh 0.4 and Pf apPOL block 3.4.
Screening COc1ccc(C(=O)N2CCCC3(C2)Nc2ccccc2NC3=NC(C)(C)C)c(OC)c1 (centres undefined) returned mHTT-CaM PPI inh 40.6 and Pf apPOL block 7.5.
CCCCSCCCNC(=O)CN1C(=O)/C(=C/c2ccc(C)cc2)Sc2ccccc21 was read as mHTT-CaM PPI inh 7.0 and Pf apPOL block -9.8.
For CCC(=O)NC(c1ccc(OC)c(OC)c1)c1cc(Cl)c2cccnc2c1O (centres undefined) the results were mHTT-CaM PPI inh 100.0* and Pf apPOL block -5.6.
`O=c1c([N+](=O)[O-])c(N2CCN(Cc3ccccc3)CC2)c2ccccc2n1-c1ccccc1` gave mHTT-CaM PPI inh -0.7 and Pf apPOL block -13.2.
`CC(=O)N1CCc2cc(N3CC(C(=O)Nc4ccc(C)c(C)c4)CC3=O)ccc21` (centres undefined) gave mHTT-CaM PPI inh 0.4 and Pf apPOL block 1.9.
For CCOc1ccc(C(=O)N2CCN=C2N2CCN(c3cccc(Cl)c3)CC2)cc1 the results were mHTT-CaM PPI inh 100.1* and Pf apPOL block 0.5.
`CNc1ccc(OC)c2c1C(=O)c1ccccc1C2=O` gave mHTT-CaM PPI inh 82.0* and Pf apPOL block -81.9.
Screening CN(C)c1cccc(C(=O)N2CCC(CCOc3ccccc3F)CC2)c1 returned mHTT-CaM PPI inh 95.0* and Pf apPOL block -2.0.
CC(C)(C)C1CCc2nc(SCC(=O)Nc3nccs3)c(C#N)cc2C1 (centres undefined) was read as mHTT-CaM PPI inh 5.0 and Pf apPOL block -1.7.
Cc1cc(C)c(S(=O)(=O)N=C2C=CC(=O)C(Br)=C2)cc1C was read as mHTT-CaM PPI inh 58.0* and Pf apPOL block -7.1.
`O=C(CCC(=O)N1CC2CCCN2c2ccccc21)NCc1ccc2c(c1)OCO2` (centres undefined) gave mHTT-CaM PPI inh 9.8 and Pf apPOL block -2.0.
`O=C1CC(c2ccccc2)CC2=C1C(c1ccc(Cl)cc1)C1=C(N2)c2ccccc2C1=O` (centres undefined) gave mHTT-CaM PPI inh 48.2 and Pf apPOL block -0.9.
`Cc1cc(F)ccc1NC(=O)c1cnn2c1CCCC2` gave mHTT-CaM PPI inh -12.2 and Pf apPOL block -2.5.
For COc1ccc(C(C[N+](=O)[O-])c2c(O)cc(C)oc2=O)cc1 (centres undefined) the results were mHTT-CaM PPI inh 6.3 and Pf apPOL block 1.4.
COc1cccc(C2=N/C(=C\c3ccc(Br)cc3)C(=O)O2)c1 was read as mHTT-CaM PPI inh -3.0 and Pf apPOL block -0.7.
For COc1ccc(C(=O)O/N=C2\C=C(C(C)C)C(=O)C=C2C)cc1Br the results were mHTT-CaM PPI inh active and Pf apPOL block 2.7.
Screening Cc1c(Cl)cccc1S(=O)(=O)N1CCCC(C)(C(=O)NCc2ccc(F)cc2)C1 (centres undefined) returned mHTT-CaM PPI inh 86.2* and Pf apPOL block 0.2.
`CC(C)Oc1ccc(C(=O)Nc2cc(-c3nc4ncccc4o3)ccc2Cl)cc1` gave mHTT-CaM PPI inh 6.0 and Pf apPOL block -7.3.
Cc1csc(NC(=O)c2cn(Cc3cccc(F)c3)nc2OCc2cccc(F)c2)n1 was read as mHTT-CaM PPI inh -13.6 and Pf apPOL block -7.0.
O=C(C[n+]1ccc2ccccc2c1)c1cc2ccccc2oc1=O was read as mHTT-CaM PPI inh 84.6* and Pf apPOL block 1.1.
Screening CCC1Oc2ccccc2C2CC(c3cccs3)=NN12 (centres undefined) returned mHTT-CaM PPI inh 75.0* and Pf apPOL block 3.4.
`CCCc1nn(-c2ccccc2)c(C)c1C(=O)N1CCN(CC)CC1` gave mHTT-CaM PPI inh 23.3 and Pf apPOL block 3.4.
`Cn1nc(C(=O)NCc2ccc(F)cc2)c2c1CCN(C(=O)c1ccc(Cl)cc1)C2` gave mHTT-CaM PPI inh -9.6 and Pf apPOL block -12.9.
Cc1ccc(-n2nc3c(c2NC(=O)c2ccc(Br)o2)CSC3)cc1 was read as mHTT-CaM PPI inh 47.0 and Pf apPOL block -5.6.
For COc1ccc(C(=O)CSc2n[nH]c(=O)n2-c2c(C)cc(C)cc2C)cc1 the results were Pf apPOL block -36.0.
CC(=O)N1CCC(n2c(C)nc(C(=O)Nc3ccc(Oc4ccccc4)cc3)c2C)CC1 was read as mHTT-CaM PPI inh 51.6* and Pf apPOL block -1.6.
For O=C(Nc1nccs1)C1COc2ccccc2O1 (centres undefined) the results were mHTT-CaM PPI inh -3.1 and Pf apPOL block 12.6.
Screening C=CCSc1nnc(-c2ccccc2N)c(=O)[nH]1 returned mHTT-CaM PPI inh 99.1*! and Pf apPOL block -6.5.
Screening O=C(CSc1ccccn1)NCc1cc(C(=O)c2ccccc2)ccc1O returned mHTT-CaM PPI inh -1.5 and Pf apPOL block -4.6.
COc1ccc(NC(=O)Nc2cccc(-c3ccc(N4CCOCC4)nn3)c2)cc1OC was read as mHTT-CaM PPI inh 50.3* and Pf apPOL block -17.8.
Screening C=CCNC(=O)c1nnc(N2CCCCC2)c2ccccc12 returned mHTT-CaM PPI inh 3.0 and Pf apPOL block -0.9.
Cc1ccc([N+](=O)[O-])cc1N=Cc1cccc([N+](=O)[O-])c1 was read as mHTT-CaM PPI inh -4.0 and Pf apPOL block -6.1.
`O=C(c1cccs1)N1CCN(Cc2c[nH]c3ccccc23)CC1` gave mHTT-CaM PPI inh 10.0 and Pf apPOL block 7.6.
Screening Fc1ccccc1CN1CCc2nc(N3CCOCC3)ncc2C1 returned mHTT-CaM PPI inh 5.8 and Pf apPOL block 0.1.
For COc1ccc(C2=NC3(CCCCC3)N(CC(=O)Nc3ccc(F)c(Cl)c3)C2=O)cc1 the results were mHTT-CaM PPI inh 99.5* and Pf apPOL block -6.3.
For O=C(Nc1nc(-c2ccccn2)cs1)c1nc2ccccc2s1 the results were mHTT-CaM PPI inh 100.0* and Pf apPOL block -75.8.
`Cc1nc(C)c(Cc2ccc(Cl)cc2)c(N2CCN(C(=O)C3CCC3)CC2)n1` gave mHTT-CaM PPI inh 92.9* and Pf apPOL block 3.2.
`Cc1cc(NS(=O)(=O)c2ccc(NC(=O)c3ccc(Cl)c([N+](=O)[O-])c3)cc2)nc(C)n1` gave mHTT-CaM PPI inh 26.0 and Pf apPOL block 1.3.
COc1ccc(C)cc1NC(=O)N1CCCC2(C1)Nc1ccccc1NC2=NC(C)(C)C (centres undefined) was read as mHTT-CaM PPI inh 71.9* and Pf apPOL block -0.5.
Screening Cc1ccc(C2C3=C(CC(c4ccco4)CC3=O)NC3=C2C(=O)c2ccccc23)cc1 (centres undefined) returned mHTT-CaM PPI inh 20.0 and Pf apPOL block -9.4.
For CN(C)CCNC(=O)c1cnn2c3c(cnc12)CCCC3 the results were mHTT-CaM PPI inh -2.7 and Pf apPOL block -1.9.
COc1ccccc1C1CCN(c2ccc(C=CC(=O)NNC(=O)c3ccc(C(F)(F)F)cc3)cc2[N+](=O)[O-])CC1 was read as Pf apPOL block -7.6.
`CCc1nc(-c2cccnc2N2CCCC(C(=O)N3CCCC3)C2)no1` (centres undefined) gave mHTT-CaM PPI inh 10.2 and Pf apPOL block -2.6.
